Experimental data reported in PubChem BioAssay.
Values joined by “and” are separate entries in the source; they are usually repeats but may differ in a detail not shown here. Equal entries are not always repeated. Active and inactive are the calls of the source.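 The calls were made as follows, unless noted: active = compounds whose cell count with miR-34 switched on is under 0.7 times the count with it off; inactive = the rest.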

Tests used:
[1] = sensitizers of A549 cells to miR-34 induction, primary screen, imaging, A549 dox-inducible miR-34, nuclei and caspase counts (AID 1347080); conditions: A549 miR-34 inducible, Hoechst nuclei count, 48 h
[2] = survival rescue of mitochondrial mutant cells in low glucose, primary screen, MELAS cybrids, Rieske KO mouse fibroblasts, CellTiter-Glo (AID 1508586;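 active = mean z-score across replicates of 1.96 or higher in either the MELAS or the Rieske mutant cell line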;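 also: z relative to plate mean and SD of compound and empty wells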)
[3] = target: NAD(+) hydrolase SARM1 (Homo sapiens) (UniProt Q6SZW1); experiment: SARM1 TIR NADase inhibitors, cell lysate, NAD-Glo luminescence (AID 1508614;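 active = compound whose remaining NAD level is above about 45 nM, limit read from the data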;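 also: higher remaining NAD means stronger inhibition of SARM1 NADase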); conditions: SAM-TIR HEK293T lysate NADase, at 1 µM, stronger effect = higher value
[4] = target: Mitogen-activated protein kinase 7 (Homo sapiens) (UniProt Q13164); experiment: ERK5 transactivation activators in reporter cells, primary screen, cell-based, HTS (AID 1508626;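 active = luciferase signal above three times the same-plate solvent-only control wells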;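 also: luciferase driven by Gal4-ERK5 fusion binding five Gal4 sites before minimal TATA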); conditions: HeLa Gal4-ERK5 transactivation, 18 h, at 5 µM, stronger effect = higher value
[5] = viability rescue of complex I mutant cybrids, primary screen, cell-based, galactose medium, ATP luminescence (AID 1645843;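 active = z-score of at least 1.8 in each of two replicates, scored against plate mean and spread of sample wells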;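 also: positive z means more ATP and so rescue of galactose-driven cybrid death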); conditions: complex I mutant cybrid cells, 72 h, stronger effect = higher value
[6] = stronger effect = lower value, cell number ratio, induced over uninduced
[7] = measured here: relative caspase fold change +Dox/-Dox
[8] = measured here: total cells with miR-34 induction, stronger effect = lower value
[9] = measured here: total cells without miR-34 induction
[10] = MELAS cybrid survival, CellTiter-Glo 48 h, stronger effect = higher value
[11] = Rieske KO mouse fibroblast survival, CellTiter-Glo 72 h

NAD(+) hydrolase SARM1 (Homo sapiens), sequence (Q6SZW1 whole entry, looked up, the tested form may be a part): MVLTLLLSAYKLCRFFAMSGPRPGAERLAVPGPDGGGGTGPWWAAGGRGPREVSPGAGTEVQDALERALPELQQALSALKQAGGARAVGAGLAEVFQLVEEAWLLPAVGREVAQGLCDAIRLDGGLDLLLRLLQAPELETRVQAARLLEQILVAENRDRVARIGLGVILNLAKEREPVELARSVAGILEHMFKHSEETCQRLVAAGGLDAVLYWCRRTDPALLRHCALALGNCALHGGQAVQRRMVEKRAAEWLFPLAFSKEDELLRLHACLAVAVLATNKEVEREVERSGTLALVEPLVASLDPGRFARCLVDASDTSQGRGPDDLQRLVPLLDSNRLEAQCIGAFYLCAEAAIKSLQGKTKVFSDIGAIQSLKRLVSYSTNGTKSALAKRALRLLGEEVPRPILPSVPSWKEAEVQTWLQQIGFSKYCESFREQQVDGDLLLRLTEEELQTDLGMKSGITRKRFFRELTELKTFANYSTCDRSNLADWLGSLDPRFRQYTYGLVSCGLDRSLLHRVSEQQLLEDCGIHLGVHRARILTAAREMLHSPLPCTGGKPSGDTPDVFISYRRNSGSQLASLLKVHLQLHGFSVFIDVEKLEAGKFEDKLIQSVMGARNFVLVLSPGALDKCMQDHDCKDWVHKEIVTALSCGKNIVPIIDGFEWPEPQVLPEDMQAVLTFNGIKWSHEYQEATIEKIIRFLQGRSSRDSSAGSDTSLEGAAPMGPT
Mitogen-activated protein kinase 7 (Homo sapiens), sequence (Q13164 whole entry, looked up, the tested form may be a part): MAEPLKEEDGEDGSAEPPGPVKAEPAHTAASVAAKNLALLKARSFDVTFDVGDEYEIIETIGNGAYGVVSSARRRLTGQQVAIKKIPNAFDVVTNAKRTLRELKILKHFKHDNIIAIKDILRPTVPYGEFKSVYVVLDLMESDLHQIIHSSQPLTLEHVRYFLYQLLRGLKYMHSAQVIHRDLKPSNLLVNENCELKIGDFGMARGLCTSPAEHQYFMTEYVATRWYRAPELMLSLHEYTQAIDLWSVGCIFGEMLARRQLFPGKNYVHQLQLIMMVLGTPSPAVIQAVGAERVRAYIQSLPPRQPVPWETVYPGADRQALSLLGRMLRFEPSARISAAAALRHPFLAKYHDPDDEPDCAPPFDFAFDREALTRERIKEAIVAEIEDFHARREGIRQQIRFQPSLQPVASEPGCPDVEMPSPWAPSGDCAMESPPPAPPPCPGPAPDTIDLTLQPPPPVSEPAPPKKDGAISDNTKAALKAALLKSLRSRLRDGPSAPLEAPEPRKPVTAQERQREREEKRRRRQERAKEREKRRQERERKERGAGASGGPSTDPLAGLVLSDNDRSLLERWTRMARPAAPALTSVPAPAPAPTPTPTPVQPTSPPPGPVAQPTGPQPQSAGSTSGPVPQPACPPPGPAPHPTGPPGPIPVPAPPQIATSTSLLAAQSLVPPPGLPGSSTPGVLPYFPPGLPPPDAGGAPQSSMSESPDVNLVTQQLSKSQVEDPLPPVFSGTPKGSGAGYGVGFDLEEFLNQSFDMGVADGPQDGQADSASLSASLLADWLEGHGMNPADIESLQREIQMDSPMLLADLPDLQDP

SMILES	fold change [1, 6]	fold change [1, 7]	cell count [1, 8]	cell count [1, 9]	z-score [2, 10]	z-score [2, 11]	remaining NAD [3]	luciferase signal [4]	z-score [5]
Cc1cc(NC(=O)C2=C(O)c3ccccc3S(=O)(=O)N2C)no1	0.901 (inactive) and 0.859 (inactive)	1.1 and 2.9	8700 and 11400	9660 and 13300	0.335 (inactive)	0.203	10 nM (inactive)	72 AU (inactive)	–
CCN(CC)CCNC(=O)c1cc(Br)c(N)cc1OC	0.86 (inactive)	1.23	8310	9660	-0.546 (inactive)	0.146	10 nM (inactive)	60 AU (inactive)	–
COc1cc2c3cc1Oc1cc(ccc1O)C[C@@H]1c4c(cc(OC)c(O)c4Oc4ccc(cc4)C[C@@H]3N(C)CC2)CC[N+]1(C)C	0.869 (inactive) and 0.934 (inactive)	2.84 and 1.19	11500 and 10000	13300 and 10700	-0.392 (inactive)	-0.225	10 nM (inactive)	32 AU (inactive)	0.605 (inactive)
CC(=O)OCC(=O)[C@@]1(O)[C@H](C)C[C@H]2[C@@H]3CCC4=CC(=O)C=C[C@]4(C)[C@@]3(F)[C@@H](O)C[C@@]21C	0.93 (inactive)	1.03	6000	6450	-0.294 (inactive)	0.00126	10 nM (inactive)	120 AU (inactive)	–
C[n+]1ccccc1/C=N/O	0.951 (inactive) and 0.91 (inactive)	1.53 and 0.982	10700 and 9130	11200 and 10000	0.437 (inactive)	-0.00254	10 nM (inactive)	84 AU (inactive)	0.085 (inactive)
C=C1c2cccc(O)c2C(O)=C2C(=O)[C@]3(O)C(O)=C(C(N)=O)C(=O)[C@@H](N(C)C)[C@@H]3[C@@H](O)[C@H]12	0.869 (inactive) and 0.999 (inactive)	1.25 and 1.82	7110 and 11900	8180 and 11900	0.00753 (inactive)	-2.31	10 nM (inactive)	40 AU (inactive)	–
CC(NCCC(c1ccccc1)c1ccccc1)c1ccccc1 (stereo not drawn)	0.975 (inactive)	1.46	2830	2900	-0.775 (inactive)	-0.331	10 nM (inactive)	36 AU (inactive)	–
Cc1cc(=O)n(-c2ccccc2)n1C	0.939 (inactive) and 0.859 (inactive) and 0.88 (inactive)	0.938 and 0.796 and 1.12	8700 and 7960 and 10700	9270 and 12100	-0.258 (inactive) and 0.556 (inactive)	-0.2 and -0.0597	10 nM (inactive)	116 AU (inactive)	–
NC(N)=NCCN1CCCCCCC1	0.903 (inactive) and 0.92 (inactive)	1.86 and 0.829	8660 and 10700	9590 and 11600	-0.808 (inactive)	0.402	10 nM (inactive)	32 AU (inactive)	–
C/C=C/c1ccc(OC)cc1	0.85 (inactive) and 0.895 (inactive)	3 and 1.61	10200 and 9980	11900 and 11200	-0.525 (inactive)	-1.37	10 nM (inactive)	76 AU (inactive)	0.095 (inactive)
O=C(OCC(O)CO)c1ccccc1Nc1ccnc2cc(Cl)ccc12 (stereo not drawn)	0.91 (inactive)	1.28	8940	9820	1.77 (inactive)	0.884	10 nM (inactive)	176 AU (active)	–
Cc1c(Cl)cccc1Nc1ccccc1C(=O)O	0.957 (inactive) and 1.02 (inactive) and 0.935 (inactive)	1 and 0.422 and 1.23	9330 and 8170 and 9290	9750 and 8010 and 9940	-0.324 (inactive) and 0.232 (inactive) and 0.0953 (inactive)	-0.0198 and -0.0599 and -0.617	10 nM (inactive)	52 AU (inactive)	1.29 (inactive)
CO[C@]12C[C@@H](COC(=O)c3cncc(Br)c3)CN(C)[C@@H]1Cc1cn(C)c3cccc2c13	0.861 (inactive) and 0.885 (inactive) and 0.895 (inactive)	1.4 and 2.61 and 0.782	8590 and 11400 and 9340	9980 and 12900 and 10400	0.949 (inactive) and 0.883 (inactive)	0.302 and 0.698	10 nM (inactive)	56 AU (inactive)	1.27 (inactive)
C[C@H](N)[C@H](O)c1cccc(O)c1	0.936 (inactive) and 0.834 (inactive)	1.15 and 3.09	9120 and 10800	9740 and 13000	0.835 (inactive)	0.306	10 nM (inactive)	40 AU (inactive)	–
C[C@]12CCC(=O)C=C1C=C[C@@H]1[C@@H]2CC[C@@]2(C)[C@H]1CC[C@@]21CCC(=O)O1	0.826 (inactive)	1.19	8530	10300	-0.57 (inactive) and -0.163 (inactive)	-0.749 and -0.289	10 nM (inactive)	40 AU (inactive)	-0.645 (inactive)
NCCCC[C@H](N[C@@H](CCc1ccccc1)C(=O)O)C(=O)N1CCC[C@H]1C(=O)O	0.921 (inactive) and 0.874 (inactive) and 0.913 (inactive)	0.957 and 2.44 and 1.18	8900 and 11300 and 9570	9670 and 13000 and 10500	0.256 (inactive) and -0.39 (inactive)	-0.142 and -0.658	10 nM (inactive)	92 AU (inactive)	0.245 (inactive)
NS(=O)(=O)c1cc2c(cc1Cl)NC(CSCc1ccccc1)=NS2(=O)=O	0.856 (inactive) and 0.772 (inactive)	1.39 and 1.03	8870 and 9840	10400 and 12800	0.425 (inactive)	-0.312	10 nM (inactive)	88 AU (inactive)	–

SMILES	fold change [1, 6]	fold change [1, 7]	cell count [1, 8]	cell count [1, 9]	z-score [2, 10]	z-score [2, 11]	remaining NAD [3]	luciferase signal [4]	z-score [5]
CCN(CCCc1ccccc1)CCCc1ccccc1	0.954 (inactive) and 0.931 (inactive) and 0.904 (inactive)	1.55 and 0.42 and 0.729	9190 and 7300 and 10700	9640 and 7840 and 11900	-0.31 (inactive) and -0.215 (inactive)	-0.176 and -0.103	10 nM (inactive)	48 AU (inactive)	–
CC(Cc1cccc(C(F)(F)F)c1)NCCOC(=O)c1ccccc1 (stereo not drawn)	0.816 (inactive)	1.56	8560	10500	0.63 (inactive)	0.0603	10 nM (inactive)	84 AU (inactive)	–
CCOC(=O)OC(C)OC(=O)[C@@H]1N2C(=O)[C@@H](NC(=O)[C@H](N)c3ccccc3)[C@H]2SC1(C)C (stereo partly drawn)	0.838 (inactive)	1.63	8230	9820	0.0142 (inactive)	-0.106	10 nM (inactive)	76 AU (inactive)	–
O=C(O)CCC(=O)c1ccc(-c2ccccc2)cc1	0.889 (inactive) and 0.912 (inactive) and 0.859 (inactive)	0.334 and 2.8 and 1.54	8550 and 11300 and 9420	9620 and 12400 and 11000	0.38 (inactive) and 0.679 (inactive)	0.124 and 0.414	10 nM (inactive)	68 AU (inactive)	0.975 (inactive)
NC(=O)N/N=C/c1ccc([N+](=O)[O-])o1	0.848 (inactive) and 0.979 (inactive)	1.31 and 0.64	7760 and 9710	9150 and 9920	-0.906 (inactive)	-1.1	10 nM (inactive)	36 AU (inactive)	–
C[N+]12CCC(CC1)C(OC(=O)C(O)(c1ccccc1)c1ccccc1)C2 (stereo not drawn)	0.841 (inactive) and 0.859 (inactive)	1.4 and 1.29	8530 and 9960	10100 and 11600	0.605 (inactive)	-0.405	10 nM (inactive)	48 AU (inactive)	–
Nc1ncnc2c1ncn2[C@@H]1O[C@H](COP(=O)(O)O)[C@@H](O)[C@H]1O	0.848 (inactive)	1.03	9640	11400	0.774 (inactive)	0.196	10 nM (inactive)	292 AU (active)	–
Oc1c(Cl)cc(Cl)c(Cl)c1Cc1c(O)c(Cl)cc(Cl)c1Cl	1.05 (inactive) and 0.85 (inactive)	2.17 and 2.72	2100 and 2440	2010 and 2860	-0.483 (inactive)	0.0864	10 nM (inactive)	28 AU (inactive)	-1.5 (inactive)
Nc1c2ccccc2nc2ccccc12	2.19 (inactive)	1	782	356	2.4 (active)	-1.96	10 nM (inactive)	92 AU (inactive)	–
CC1(C)O[C@@H]2C[C@H]3[C@@H]4C[C@H](F)C5=CC(=O)CC[C@]5(C)[C@H]4[C@@H](O)C[C@]3(C)[C@]2(C(=O)CO)O1	0.775 (inactive)	0.796	4730	6100	-0.21 (inactive)	0.615	10 nM (inactive)	228 AU (inactive)	–
CC[C@]12CCCN3CCc4c(n(c5ccccc45)[C@@](O)(C(=O)OC)C1)[C@@H]32	0.85 (inactive)	1.33	8280	9750	0.291 (inactive)	-0.0307	10 nM (inactive)	112 AU (inactive)	–
CC1=C(C(=O)O)N2C(=O)[C@@H](NC(=O)[C@H](N)c3ccc(O)cc3)[C@H]2SC1	0.85 (inactive)	1.87	8500	10000	0.444 (inactive)	0.13	10 nM (inactive)	108 AU (inactive)	–
CCOc1ccc2nc3cc(N)ccc3c(N)c2c1	0.785 (inactive) and 0.928 (inactive)	2.5 and 0.759	3210 and 7370	4090 and 7950	7.85 (active)	4.68	10 nM (inactive)	32 AU (inactive)	–
CN(C/C=C/C#CC(C)(C)C)Cc1cccc2ccccc12	0.935 (inactive) and 0.938 (inactive)	4.07 and 1.16	11600 and 9190	12400 and 9800	0.287 (inactive) and -0.488 (inactive)	-0.0957 and -0.937	10 nM (inactive)	52 AU (inactive)	-1.48 (inactive)
Nc1ncnc2nc[nH]c12	0.911 (inactive) and 0.881 (inactive)	0.822 and 4.73	8220 and 12600	9020 and 14300	-0.543 (inactive)	-0.641	10 nM (inactive)	72 AU (inactive)	–
COC(=O)N/N=C/c1c[n+]([O-])c2ccccc2[n+]1[O-]	0.833 (inactive) and 0.91 (inactive)	6.83 and 1.15	10200 and 7650	12300 and 8400	0.937 (inactive) and 0.871 (inactive)	0.153 and -0.0791	10 nM (inactive)	172 AU (inactive)	0.34 (inactive)
Cc1c(Nc2ncccc2C(=O)O)cccc1C(F)(F)F	0.839 (inactive) and 0.931 (inactive) and 0.832 (inactive)	1.09 and 0.676 and 4.07	7890 and 7810 and 10300	9410 and 8390 and 12400	-0.0893 (inactive) and -0.97 (inactive)	0.0703 and 0.938	10 nM (inactive)	44 AU (inactive)	–
